From PubChem BioAssay (NCI)
About 79,000 compounds went through this panel and 15% of them were active in at least one assay; those are over-represented in the sample as a whole. Calls of active or inactive are those of the source. Rule as the data show it: active = growth inhibition above about 70%; inactive = the rest.

What was measured:
[1] = NCI Yeast Anticancer Drug Screen. Data for the rad52 strain (AID 147);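 also: 0% = growth of vehicle-treated control cultures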; conditions: S. cerevisiae rad52 mutant growth inhibition, stronger effect = higher value
In short: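 Compounds are applied to a genetically defined yeast strain lacking normal DNA damage repair, and inhibition of growth is expressed relative to cultures given vehicle only.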

[2] = NCI Yeast Anticancer Drug Screen. Data for the wt1 strain (AID 149);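 also: 0% = growth of vehicle-treated wt1 cultures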; conditions: S. cerevisiae wt1 strain (SPY 50644) growth inhibition, stronger effect = higher value
In short: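 Using yeast strain wt1, compound-induced growth inhibition was determined against vehicle-treated cultures.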

[3] = NCI Yeast Anticancer Drug Screen. Data for the rad50EPP+ strain (AID 151);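 also: 0% = growth of vehicle-treated control cultures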; conditions: S. cerevisiae rad50 mutant strain, stronger effect = higher value
In short: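 Compounds were applied to the rad50EPP+ yeast strain, which bears a defined DNA repair alteration, and growth inhibition was determined relative to vehicle-treated cultures.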

[4] = NCI Yeast Anticancer Drug Screen. Data for the mgt1 strain (AID 153); conditions: S. cerevisiae mgt1 mutant growth inhibition, stronger effect = higher value
In short: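 Strain: mgt1 yeast, one of a set carrying defined DNA damage repair or cell cycle control alterations. Compound-treated growth compared with vehicle.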

[5] = NCI Yeast Anticancer Drug Screen. Data for the rad50 strain (AID 155);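 also: 0% = growth of vehicle-only cultures of the same strain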; conditions: S. cerevisiae rad50 strain growth inhibition, stronger effect = higher value
In short: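 Relative growth inhibition (compound vs vehicle) was measured in yeast with a defined repair-gene alteration.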

[6] = NCI Yeast Anticancer Drug Screen. Data for the mec2-1 strain (AID 157); conditions: S. cerevisiae mec2-1 strain, stronger effect = higher value
In short: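 Strain: mec2-1 (DNA repair/cell cycle alteration). Compound exposure, then growth measured; inhibition expressed relative to vehicle.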

[7] = NCI Yeast Anticancer Drug Screen. Data for the sgs1 mgt1 strain (AID 161);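 also: 0% = growth of cultures given vehicle only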; conditions: S. cerevisiae sgs1 mgt1 strain, stronger effect = higher value
In short: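 Mutant yeast exposed to compound; growth scored against vehicle-only wells.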

[8] = NCI Yeast Anticancer Drug Screen. Data for the CLN2oe strain (AID 163);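 also: 0% = growth of vehicle-only control cultures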; conditions: S. cerevisiae CLN2oe strain, stronger effect = higher value
In short: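 Growth of a genetically modified yeast strain is measured after compound exposure and compared with cultures given vehicle alone.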

[9] = NCI Yeast Anticancer Drug Screen. Data for the cln2 rad14 strain (AID 165);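 also: 0% = growth equal to vehicle treated cultures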; conditions: S. cerevisiae cln2 rad14 strain, stronger effect = higher value
In short: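 Compounds are applied to the cln2 rad14 yeast strain, and growth is then compared with that of vehicle-treated cultures to give inhibition.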

[10] = NCI Yeast Anticancer Drug Screen. Data for the bub3 strain (AID 167); conditions: S. cerevisiae bub3 mutant strain, stronger effect = higher value
In short: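 Screening used yeast with an engineered genetic alteration affecting cell cycle control. Compound-exposed cultures were compared with vehicle cultures, and reduced growth was taken as inhibition.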

[11] = NCI Yeast Anticancer Drug Screen. Data for the wt2 strain (AID 169);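 also: 0% = growth of vehicle-treated yeast cultures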; conditions: S. cerevisiae wt2 strain growth inhibition, stronger effect = higher value
In short: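 This strain belongs to a panel of yeast strains with defined genetic alterations in DNA damage repair or cell cycle control. Compounds are applied, and growth inhibition is measured against vehicle-treated cultures.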

[12] = NCI Yeast Anticancer Drug Screen. Data for the mlh1 strain (AID 171);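 also: 0% = growth of vehicle-treated control cultures of the same strain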; conditions: S. cerevisiae mlh1 strain growth inhibition, stronger effect = higher value
In short: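 Growth of the mutant yeast strain after compound exposure, expressed as inhibition relative to vehicle-only controls.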

[13] = NCI Yeast Anticancer Drug Screen. Data for the sgs1 strain (AID 173);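 also: 0% = growth of vehicle-only control cultures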; conditions: S. cerevisiae sgs1 mutant, stronger effect = higher value
In short: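 Growth of a yeast strain bearing a defined genetic alteration is measured after compound treatment. Inhibition is expressed relative to vehicle-only controls.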

[14] = NCI Yeast Anticancer Drug Screen. Data for the mlh1 rad18 strain (AID 175); conditions: S. cerevisiae mlh1 rad18 strain growth inhibition, stronger effect = higher value
In short: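 Read-out is yeast growth inhibition, calculated against vehicle-only controls. The compound was applied to a strain engineered with DNA damage repair alterations.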

[15] = NCI Yeast Anticancer Drug Screen. Data for the rad18 strain (AID 177); conditions: S. cerevisiae rad18 mutant growth inhibition, stronger effect = higher value
In short: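 Growth of the mutant yeast strain after compound exposure, normalised to vehicle-only cultures.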

[16] = at 5.0 µM (retest, dose inferred, filed as 0.5)
[17] = at 50.0 µM (retest, dose inferred, filed as 5.0)

Measured: growth inhibition

CCC(C)(C)c1ccc(Oc2cccc(C(=O)O)c2)cc1
inactive: [1]; at 1.2 µM -2% | [1]; at 3.7 µM -1% | [1]; at 11.0 µM 17% | [1]; at 33.0 µM 59% | [1]; at 100.0 µM 68% | [2]; at 1.2 µM -1% | [2]; at 3.7 µM -3% | [2]; at 11.0 µM 12% | [2]; at 33.0 µM 49% | [2]; at 100.0 µM 59% | [3]; at 1.2 µM 8% | [3]; at 3.7 µM 18% | [3]; at 11.0 µM 25% | [3]; at 33.0 µM 42% | [3]; at 100.0 µM 56% | [4]; at 1.2 µM -4% | [4]; at 3.7 µM -6% | [4]; at 11.0 µM 2% | [4]; at 33.0 µM 52% | [5]; at 1.2 µM 2% | [5]; at 3.7 µM -1% | [5]; [16] -2% | [5]; at 11.0 µM 25% | [5]; at 33.0 µM 55% | [5]; [17] 44% | [6]; at 1.2 µM -1% | [6]; at 3.7 µM 2% | [6]; [16] 19% | [6]; at 11.0 µM 25% | [6]; [17] 48% | [7]; [16] -1% | [7]; [17] 9% | [7]; at 50.0 µM 58.2% | [8]; at 1.2 µM -4% | [8]; at 3.7 µM -4% | [8]; at 11.0 µM 24% | [9]; [16] -27% | [9]; [17] 30% | [10]; at 1.2 µM -8% | [10]; at 3.7 µM -2% | [10]; [16] -17% | [10]; at 11.0 µM 23% | [10]; at 33.0 µM 68% | [10]; [17] 32% | [11]; at 1.2 µM -4% | [11]; at 3.7 µM -4% | [11]; at 11.0 µM 7% | [11]; at 33.0 µM 46% | [11]; at 100.0 µM 62% | [12]; at 1.2 µM 1% | [12]; at 3.7 µM -1% | [12]; at 11.0 µM 14% | [12]; at 33.0 µM 31% | [13]; at 1.2 µM 6% | [13]; at 3.7 µM 10% | [13]; at 11.0 µM 28% | [13]; at 33.0 µM 54% | [13]; at 100.0 µM 68% | [14]; [16] 10% | [14]; [17] 36% | [15]; at 1.2 µM 8% | [15]; at 3.7 µM 3% | [15]; at 11.0 µM 17% | [15]; at 33.0 µM 49% | [15]; at 100.0 µM 69%
active: [4]; at 100.0 µM 92% | [5]; at 50.0 µM 72.1% | [5]; at 100.0 µM 71% | [6]; at 33.0 µM 70% | [6]; at 50.0 µM 78.8% | [6]; at 100.0 µM 96% | [8]; at 33.0 µM 84% | [8]; at 100.0 µM 84% | [9]; at 50.0 µM 88% | [10]; at 50.0 µM 71.8% | [10]; at 100.0 µM 84% | [12]; at 100.0 µM 96% | [14]; at 50.0 µM 86.7%
